Assay results as given in the supplement of paper PMC8540655.
A number with no mark means an inactive call.

System: Aedes aegypti larvae
Assay: larval motility relative to same well at 0 h (fraction); higher = more motile (less active compound), active = 0.4 or less
Conditions: 10 µM
Outline: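 Larvae (Aedes aegypti, hatched in pond salt solution with yeast at 25 °C and taken 18–24 h later) were plated at about 10 per 100 µL well. Compounds at 10 µM in 1% v/v DMSO were imaged with INVAPP at 0, 2 and 24 h, alongside solvent and larvicide controls on each plate. Reported relative motility is each well's score over its own starting score, as a median of three independent larval batches.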

CC(C)/N=c1\cc2n(-c3ccc(Cl)cc3)c3ccccc3nc-2cc1Nc1ccc(Cl)cc1
larval motility (2 h): 0.957 | larval motility (24 h): 0.786

CC(=O)N[C@H](C)C(=O)N[C@H](Cc1ccccc1)C(=O)O
larval motility (2 h): 0.496 | larval motility (24 h): 0.597

CC(Oc1ccc(Cl)cc1Cl)C(=O)NCc1ccc2c(c1)OCO2 (centres undefined)
larval motility (2 h): 0.508 | larval motility (24 h): 0.902

CCCCSc1nc(N)c2[nH]c(=O)c(=O)n(Cc3ccccc3)c2n1
larval motility (2 h): 0.896 | larval motility (24 h): 1.51

O=C1NC(=O)C(Br)=C1Br
larval motility (2 h): 0.672 | larval motility (24 h): 0.484

Cc1cc(C)n(O)c(=O)c1
larval motility (2 h): 0.846 | larval motility (24 h): 0.863

O=C(Nc1ccc(-c2ccccc2)cc1)C1=C(O)C(Cc2ccccc2)OC1=O (centres undefined)
larval motility (2 h): 0.886 | larval motility (24 h): 0.946

CC1(C)[C@H](C(=O)O)N2C(=O)C[C@H]2S1(=O)=O
larval motility (2 h): 0.965 | larval motility (24 h): 1.35

Clc1ccc(COC(Cn2ccnc2)c2ccc(Cl)cc2Cl)c(Cl)c1 (centres undefined)
larval motility (2 h): 0.499 | larval motility (24 h): 0.677

COc1ccc(NS(=O)(=O)c2ccc(Cl)s2)cn1
larval motility (2 h): 0.931 | larval motility (24 h): 1.43

CCCC(=O)OCCc1ccccc1
larval motility (2 h): 0.51 | larval motility (24 h): 0.648

COc1ccc(COc2cc3oc(=O)c4cc(C(C)O)ccc4c3cc2OC)cc1 (centres undefined)
larval motility (2 h): 1.02 | larval motility (24 h): 1.2

O=C(NCc1ccc2c3c(cccc13)C(=O)N2)c1cccs1
larval motility (2 h): 0.944 | larval motility (24 h): 0.861

CCCCCCCCCN1C[C@@H](O)[C@H](O)[C@@H](O)[C@@H]1CO
larval motility (2 h): 0.996 | larval motility (24 h): 1.3

O=C(CCCC(F)(F)F)N1CCC(c2nc(-c3nccs3)no2)CC1
larval motility (2 h): 0.824 | larval motility (24 h): 1.08

CCOC(=O)N1CCN(c2ccc(Cl)cc2)CC1
larval motility (2 h): 1.05 | larval motility (24 h): 1.36

CCCCCCCc1[nH]c2ccccc2c(=O)c1O
larval motility (2 h): 0.74 | larval motility (24 h): 0.565

COc1cc(NC(=O)CN2C(=O)NC(c3ccccc3)(c3ccccc3)C2=O)cc(OC)c1
larval motility (2 h): 0.866 | larval motility (24 h): 1.08

Fc1ccc2c(/C=C/c3nnn[nH]3)c[nH]c2c1
larval motility (2 h): 1.85 | larval motility (24 h): 1.39

O=C(c1nc2c(C(F)(F)F)cc(C3CC3)cn2c1Cl)N1CCN([C@H]2CC[C@H](O)CC2)C(=O)C1
larval motility (2 h): 0.697 | larval motility (24 h): 0.894

Nc1nc2c(ncn2/C=C2/CC2(CO)CO)c(=O)[nH]1
larval motility (2 h): 0.842 | larval motility (24 h): 0.573

Oc1ccc2[nH]c(-c3ccccc3)nc2c1
larval motility (2 h): 0.633 | larval motility (24 h): 0.514

Cc1ccc(NC(=O)c2cc(Cl)ccc2O)cc1
larval motility (2 h): 0.656 | larval motility (24 h): 0.616

Nc1cc(-c2nc3ccccc3[nH]2)n[nH]c1=O
larval motility (2 h): 1.17 | larval motility (24 h): 1.18

CN(C/C=C/C#CC(C)(C)C)Cc1cccc2ccccc12
larval motility (2 h): 0.66 | larval motility (24 h): 0.879

O=C(NO)C1(CS(=O)(=O)c2ccc(Oc3ccc(Cl)cc3)cc2)CCOCC1
larval motility (2 h): 0.471 | larval motility (24 h): 1.04

Nc1nc(F)nc2c1ncn2[C@H]1O[C@@H](CO)[C@H](O)[C@@H]1O
larval motility (2 h): 0.949 | larval motility (24 h): 0.854

NC(=O)c1c(N)sc2c1CCCCC2
larval motility (2 h): 0.947 | larval motility (24 h): 1.32

CC(C)Oc1ccc(-n2cnc3cc(/C=C\c4ccc(C(C)(C)O)cc4)ccc32)cc1
larval motility (2 h): 0.656 | larval motility (24 h): 1.03

NC(=O)c1nccn([C@@H]2O[C@H](CO)[C@@H](O)[C@H]2O)c1=O
larval motility (2 h): 0.824 | larval motility (24 h): 1.16

O=c1cc(NCCCN[C@@H]2CCOc3c(Br)cc(Br)cc32)[nH]c2ccsc12
larval motility (2 h): 0.659 | larval motility (24 h): 1.28

CN(C)[C@@H]1C(=O)C(C(N)=O)=C(O)[C@@]2(O)C(=O)C3=C(O)c4c(O)c(NC(=O)CN5CCCC5)cc(F)c4C[C@H]3C[C@@H]12
larval motility (2 h): 0.841 | larval motility (24 h): 1.78

O=C(O)C(Cc1c[nH]c2ccccc12)N1C(=O)c2ccccc2C1=O (centres undefined)
larval motility (2 h): 1.75 | larval motility (24 h): 1.18

OC[C@@H]1CC[C@H](n2cnc3c(O)ncnc32)O1
larval motility (2 h): 1.15 | larval motility (24 h): 0.963

CCC(C)NCC(O)Cn1c2ccc(Cl)cc2c2cc(Cl)ccc21 (centres undefined)
larval motility (2 h): 0.799 | larval motility (24 h): 1

CC[C@@]1(O)C(=O)OCc2c1cc1n(c2=O)Cc2cc3c([N+](=O)[O-])cccc3nc2-1
larval motility (2 h): 0.324 (active) | larval motility (24 h): 0.433

COc1cc2c(O)c3c(c(-c4ccc5c(c4)OCO5)c2cc1OC)C(=O)OC3
larval motility (2 h): 0.887 | larval motility (24 h): 0.868

CCOc1noc2cc(OCCC3CCN(c4ccc(C)nn4)CC3)ccc12
larval motility (2 h): 0.793 | larval motility (24 h): 1.06

[N-]=[N+]=N[C@H]1C[C@H](n2ccc(=O)[nH]c2=O)O[C@@H]1CO
larval motility (2 h): 1.11 | larval motility (24 h): 0.881

CCCC1(C2CC2)c2cc(Cl)ccc2NC(=O)N1C (centres undefined)
larval motility (2 h): 0.846 | larval motility (24 h): 0.863

O=C(Nc1nnc(-c2ccccc2)o1)c1ccc(F)cc1
larval motility (2 h): 0.832 | larval motility (24 h): 0.868

Cc1ccc(NC(=O)c2ccc(CN3CCN(C)CC3)cc2)cc1Nc1nccc(-c2cccnc2)n1
larval motility (2 h): 0.64 | larval motility (24 h): 0.702
